This is one part of the list. The source made the active and inactive calls. Cut-off read from the data, not from the text of the source: active = activation above about 8.4%; inactive = the rest.
These molecules were tested against Galanin receptor type 2 (Homo sapiens) (UniProt O43603) (assay: activators of human galanin receptor 2 – cell-based, confirmation (AID 864;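 note: 0% = buffer-only vehicle wells and 100% = full reference agonist response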)). Settings: GALR2-expressing cells, agonist activation; at 5.6 µM; active compounds read high.
Chain of Galanin receptor type 2 (Homo sapiens) (O43603 whole entry, looked up): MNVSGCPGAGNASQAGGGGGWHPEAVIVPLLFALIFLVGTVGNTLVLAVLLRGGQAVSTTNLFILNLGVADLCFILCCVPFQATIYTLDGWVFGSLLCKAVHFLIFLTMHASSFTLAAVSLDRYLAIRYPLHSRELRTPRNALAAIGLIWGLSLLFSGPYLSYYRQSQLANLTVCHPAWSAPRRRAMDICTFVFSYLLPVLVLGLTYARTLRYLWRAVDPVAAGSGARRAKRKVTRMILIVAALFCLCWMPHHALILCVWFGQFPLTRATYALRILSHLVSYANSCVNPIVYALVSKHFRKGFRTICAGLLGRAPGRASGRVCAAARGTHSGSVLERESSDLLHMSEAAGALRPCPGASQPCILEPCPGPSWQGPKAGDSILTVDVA

SMILES	activation
CC(=O)N(Cc1cccs1)C1CCOC(C)(C)C1 (stereo unspecified)	-1% (inactive)
CC(=O)Oc1ccc(C(C)=O)c2c1OCCO2	-0.99% (inactive)
CCOc1ccc2nc(Nc3nc4ccc(NC(C)=O)cc4s3)sc2c1	27.5% (active)
O=[N+]([O-])c1ccccc1SNc1ccccn1	-0.89% (inactive)
OC(COc1cccc2ccccc12)CN1CCN(c2ccccn2)CC1 (stereo unspecified)	-0.28% (inactive)
COCCN(CCOC)S(=O)(=O)c1ccc(C(=O)Nc2nc3c(s2)CCc2ccccc2-3)cc1	5.93% (inactive)
C=CCn1c(Oc2ccc(C(=O)OC)cc2)nc2c1c(=O)n(C)c(=O)n2C	0.25% (inactive)
Cc1csc(NC(=O)c2ccc(-c3ccc(Cl)cc3Cl)o2)n1	-0.78% (inactive)
COc1ccc(C(=O)CN2C(=O)NC(C)(c3ccc(C)cc3)C2=O)cc1OC (stereo unspecified)	-0.91% (inactive)
COc1ccccc1N1N=C(c2cccs2)CC1c1ccccc1 (stereo unspecified)	6.34% (inactive)
CC/C(C)=N/Nc1nc2sc3c(c2c(=O)[nH]1)CC(C)(C)OC3	-0.45% (inactive)
COc1ccc(Nc2oc(-c3ccccc3Cl)nc2C#N)cc1	2% (inactive)
Cn1c(=O)oc2cc(S(=O)(=O)N3CCC(C(=O)Nc4ccc(OC(F)(F)F)cc4)CC3)ccc21	1.24% (inactive)
COC(=O)c1ccc(NC(=O)C(C)N2C(=O)c3ccccc3C2=O)cc1 (stereo unspecified)	-0.71% (inactive)
CC1(C)CC(=O)C=C(NCCN2CCNCC2)C1	-1.05% (inactive)
Fc1ccc(N2N=C(c3cccs3)CC2c2ccco2)c(F)c1 (stereo unspecified)	1.22% (inactive)
CCOc1ccc(C(O)Cn2c(=N)n(CCN3CCCCC3)c3ccccc32)cc1 (stereo unspecified)	-0.63% (inactive)
O=C1COc2ccc(NC(=O)N3CCN(c4ccc(F)cc4)CC3)cc2N1	-0.98% (inactive)
C=CCN(CC=C)S(=O)(=O)c1ccc(C(=O)Nc2nc3c(s2)CCc2ccccc2-3)cc1	2.82% (inactive)
Cc1ccc(CCC(=O)Nc2ncc(Cc3cc(Cl)ccc3Cl)s2)o1	7.28% (inactive)
O=c1oc2cc(O)ccc2cc1-c1ccc(F)cc1	2.23% (inactive)
Cc1ccc(Cc2c(C)nc3nc(SCC(=O)NCCN4CCOCC4)nn3c2C)cc1	-0.11% (inactive)
COc1cc(SC#N)ccc1N=Cc1c(C)[nH]n(-c2ccc(C)cc2)c1=O	7.97% (inactive)
CCN(C(=O)CSc1ncn[nH]1)c1cccc2ccccc12	-1.13% (inactive)
O=C(NC(=S)Nc1ccc(NC(=O)c2cccs2)cc1)c1ccc([N+](=O)[O-])cc1	-0.89% (inactive)
CCCOc1ccc(C(=O)C(CCC(CNCC)C(=O)c2ccc(OCCC)cc2)CNCC)cc1 (stereo unspecified)	16% (active)

From PubChem BioAssay AID864 (The Scripps Research Institute Molecular Screening Center, 2007)
